Assay outcomes: PubChem, National Center for Advancing Translational Sciences (NCATS)
HCMV inh – blocks human cytomegalovirus replication; HFF cells, HCMV-luciferase reporter, 72 h; stronger effect = lower value; activity change, negative = inhibition, % at 57.5 µM; hit rate 4.5% among 410,000; AID 1259415; in the data active = activity change below about -60%; inconclusive = no clear call, values can overlap the other calls; inactive = above about -39%
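HFF cells seeded 16 h at 37C, treated with compounds, infected with luciferase-reporter HCMV at MOI 1 PFU/cell; luciferase read at 72 h post infection, normalized to buffer-only and Salinomycin controls.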
HCV inh – blocks hepatitis C virus | Huh7.5.1 HCVcc-Cre infection, luciferase reporter, 44 h | Potency, µM (doses to about 41.8 µM), for the others: at the top dose activity change, negative = inhibition, hits mostly inhibitors | hit rate 3.4% among 340,000 | AID 651820; active = well fitted inhibition curve with a large enough effect; inconclusive = small, poorly fitted or top-dose-only effect, or another doubt; inactive = no such curve, though single readings can be large or run the other way; also: potency is read from the fitted curve at half-maximal effect
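Reporter virus HCVcc-Cre (~0.5 moi) infects cells exposed to compound; seeding density 1,000 cells/well with 4 h settling beforehand. Luminescence, 15 sec read, taken 44 h post-infection following a 15 min RT substrate incubation.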
VACV Venus inh – vaccinia inhibition (Venus reporter); Vaccinia virus Venus reporter expression, fluorescence; AID 720580; Potency, µM (doses to about 36.5 µM), without a hit: at the top dose activity change, negative = inhibition, actives largely listed as inhibitors; hit rate 0.46% among 330,000; calls by dose curve; tested in A549 cells; also: potency is read from the fitted curve at half-maximal effect; nearly all actives have a fitted effect of over 30% in size
Lassa entry inh – inhibitors of Lassa virus binding or cell entry; Lassa virus pseudotype entry inhibition, cell reporter; Potency, µM (highest dose often 37.9 µM), for inactives: at the top dose activity change, negative = inhibition, usual class: inhibitors; hit rate 1.2% among 300,000; calls by dose curve; tested in HEK293 cells; also: potency is read from the fitted curve at half-maximal effect; nearly all actives have a fitted effect of over 50% in size
VACV mCherry inh – inhibitors of vaccinia virus infection (mCherry reporter signal); hit rate 0.63% among 310,000; Vaccinia virus mCherry reporter infection, fluorescence; Potency, µM (titrated, usually from 36.5 µM), without a hit: at the top dose activity change, negative = inhibition, hits mostly inhibitors; calls by dose curve; tested in A549 cells; also: potency is read from the fitted curve at half-maximal effect; nearly all actives have a fitted effect of over 35% in size
MARV entry inh – blocks Marburg virus binding to or entry into cells. Marburg virus pseudotyped entry inhibition, cell reporter. Potency, µM (series often up to 37.8 µM), without a hit: at the highest dose activity change, negative = inhibition, hits mostly inhibitors. hit rate 1.8% among 300,000; calls by dose curve; tested in HEK293 cells; also: potency is read from the fitted curve at half-maximal effect
* = called active by the depositor; i = inactive; ? = inconclusive; · = not tested or not shown; + = active, no number; [ ] = another dose, or the depositor's remark. Only some compounds are listed: those with a hit (about 7.8% of all), similar ones and a draw of the others. % is scaled to controls: 0 for no effect and ±100 for the full control effect.

SMILES | HCMV inh | HCV inh | VACV Venus inh | Lassa entry inh | VACV mCherry inh | MARV entry inh
COc1cccc(C2CC(c3cccc(NS(C)(=O)=O)c3)=NN2C(=O)c2ccccc2)c1OC (centres undefined) | -73.2* | ? | -19.5% | 14.1µM* | -0.4% | ?
CC(Oc1ccc(Cl)cc1Cl)c1nc(-c2ccc(NC(=O)c3ccco3)cc2)no1 (centres undefined) | -92.6* | ? | · | ? | · | ?
CC(=O)N1CCN(c2ccc(NC(=O)c3ccc([N+](=O)[O-])cc3Cl)cc2)CC1 | -16.4 | 11.2% | -12.1% | 26.9%[46.1 µM] | -28.8% | ?
O=C(Nc1ccccc1C(=O)N1CCCCCC1)c1ccccc1 | -64.4* | 14.5% | -1.6% | -3.7%[46.1 µM] | i | -2.4%[46.1 µM]
COC(=O)[C@@]1(Cc2ccc(OC)cc2)[C@H]2c3cc(C(=O)N4CCCC4)n(CCn4cc([N+](=O)[O-])nc4C)c3C[C@H]2CN1C(=O)c1ccccc1 | -73.6* | 1.6%[8.37 µM] | -8.2% | 25.0% | i | 3.7%
O=C(CSc1nc(-c2ccc(F)cc2)[nH]c1-c1ccc(F)cc1)Nc1ccc2c(c1)OCCO2 | -74.8* | · | ? | ? | ? | ?
O=C1C(=O)N(Cc2cccnc2)[C@@H](c2ccccn2)/C1=C(\O)c1ccccc1 | · | · | · | · | · | 12.5%
CCOC(=O)C1=C(CCl)NC(=O)N(C(C)=O)C1c1ccccc1 (centres undefined) | · | · | · | ? | · | -21.7%[14.2 µM]
COc1ccc(-c2csc(N(C)C(=O)c3ccco3)n2)cc1 | 13.1 | 5.1% | -5.8% | -12.8% | -18.8% | 10.1%
Cc1cccc(C)c1NC(=O)CN1CCN(C(=O)CNC(=O)Cc2cccc3ccccc23)CC1 | -31.0 | · | -21.3% | · | i | ·
Cc1cccc(N(C)C(CNS(=O)(=O)c2ccccc2)c2ccccc2)c1 (centres undefined) | -10.8 | · | -5.2% | -20.7%[46.1 µM] | -5.8% | ?
CCOC(=O)c1c(-c2ccccc2)c2cc(OC)ccc2n1CCCN(C)C | 7.2 | 14.1µM* | · | · | · | ·
COc1ccc(F)c(CN2CCC3(CCC(CNC(=O)c4cc(C)nn4C)O3)CC2)c1 (centres undefined) | · | · | -10.3% | · | -16.4% | ·
CCOC(=O)N1CCN(c2ncc3c(n2)CC(c2ccccc2O)CC3=O)CC1 (centres undefined) | ? | · | ? | ? | ? | 1.8%[46.1 µM]
CCOc1ccc(N(CC(=O)Nc2cccc(Cl)c2)S(=O)(=O)c2c(C)noc2C)cc1 | 0.9 | 12.6µM* | -27.2% | · | -15.6% | -3.7%
CC(C)(CNC(=O)c1cnn(-c2nccc(-c3ccccc3F)n2)c1C1CC1)N1CCOCC1 | · | · | -15.1% | · | -19.9% | ·
COC(=O)[C@]1(Cc2ccccc2)N[C@H](c2ccc(-c3cccc(Cl)c3)c(OC)c2)[C@@H]2C(=O)N(C)C(=O)[C@@H]21 | 10.8 | 2.24µM* | ? | · | ? | ·
Cc1ccc(Sc2ccc([N+](=O)[O-])cc2[N+](=O)[O-])nc1 | 4.3 | -4.9% | -24.7% | ? | ? | ?
NS(=O)(=O)c1ccc(CCNCc2ccccc2OCc2ccc(F)cc2)cc1 | -67.2* | ? | -15.8% | ? | -2.1% | ?
COc1ccc2c(c1)c(=O)c(C(=O)c1ccc(C)cc1)cn2Cc1ccccc1F | -69.2* | · | -24.4% | ? | -25.6% | 11.2µM*
CCN(CC)S(=O)(=O)c1ccc2c(c1)c(=O)c(C(=O)NCCCN(C)c1ccccc1)cn2C | 23.1 | 18.0% | · | -29.8% | · | -23.7%
Cc1cccc(-c2nc3c(NCc4cccc(N(C)C)c4)nccc3[nH]2)c1 | 13.5 | · | · | · | · | ·
COc1ccc(CCC(=O)Nc2ccc(OC)c(S(=O)(=O)N3CCCCC3)c2)cc1OC | -19.7 | 10µM* | · | · | · | ·
CCCCCCCCCC[Si](C)(C)CCC(=O)N[C@@H](Cc1ccc(C)cc1)c1ccccc1 | · | · | -12.6% | · | -1.3% | 14.0%
O=C1/C(=C/c2ccccc2)CCC1C1CCCC1 (centres undefined) | -33.6 | 6.0% | -12.6% | ? | -11.0% | ?
SMILES | HCMV inh | HCV inh | VACV Venus inh | Lassa entry inh | VACV mCherry inh | MARV entry inh
CCOc1ccc(NC(=O)CNC(=O)c2nn(-c3ccc(OC)cc3)c(=O)c3ccccc23)cc1 | -64.7* | -4.8% | -12.8% | · | -4.9% | -20.9%[46.1 µM]
CN(C)c1ccc(Nc2ncnc3ccc(Br)cc23)cc1 | -76.1* | -16.9% | · | · | · | ·
COc1cccc(-c2c(C(=O)N/N=C(\C)c3cccs3)nnn2-c2nonc2N)c1 | + | ? | · | · | · | ·
Fc1ccc(-c2cn(-c3ccccc3)c3[n+]2CCS3)cc1 | -25.3 | ? | -3.0% | -27.5%[46.1 µM] | i | 2.1%[46.1 µM]
O=C(NC1CCCCC1)C(c1ccco1)N(C(=O)c1csnn1)c1ccccc1 (centres undefined) | 0.9 | -0.9% | -16.4% | -6.4%[46.1 µM] | i | 4.3%[46.1 µM]
CN(C)CCCNC(=O)C(=O)Nc1ccc2c(c1)N(S(=O)(=O)c1cccs1)CCC2 | ? | 8.91µM* | -22.4% | 3.8%[46.1 µM] | -2.5% | ?
CN(C)CCCNC(=S)Nc1ccc(-c2ccccc2)cc1 | 0.0 | 11.2µM* | ? | · | ? | ·
O=C(c1ccc([N+](=O)[O-])cc1)N(c1ccccn1)c1ccccn1 | -17.9 | 13.3% | -3.7% | 23.0% | -3.2% | 9.3%[46.1 µM]
Cc1ccc(C(=O)NC2CCN(Cc3ccccc3)CC2)cc1S(=O)(=O)N1CCOCC1 | ? | ? | -22.2% | -6.7% | -21.6% | -21.2%
CCC(C)(C)c1ccc(OCCCC[n+]2cccc(C)c2)c(C(C)(C)CC)c1 | -101.4* | ? | ? | ? | ? | ?
CCOC(=O)CN1C(=O)[C@]2(OC[C@@H]3Cc4ccccc4[C@H]3C=C2C)c2ccccc21 | · | · | · | · | · | -22.0%[14.2 µM]
Cc1nnc(N2CCCC(C(=O)Nc3cccc(C(F)(F)F)c3)C2)c2nn(-c3ccccc3)c(C)c12 (centres undefined) | -32.6 | · | -19.6% | -21.1%[46.1 µM] | -29.0% | ·
Cc1[nH]c2ccccc2c1/C=N/NC(=O)c1cc(-c2ccncc2)nc2ccccc12 | 8.4 | 10µM* | · | · | · | ·
[O-]/C(=C(\C(=S)Nc1ccc(SC(F)F)cc1)[n+]1ccccc1)c1ccc(Cl)cc1Cl | -63.0* | 12.6µM* | -14.7% | ? | i | ?
O=C(NCC1CC1)Nc1ccc(Cl)cc1 | -94.5* | -8.0% | · | · | · | ·
CC(C)C1C(=O)Nc2ccc(S(=O)(=O)NCc3ccc(Cl)cc3)cc21 (centres undefined) | -22.8 | · | -13.5% | -2.3%[46.1 µM] | -15.4% | ·
COC(=O)[C@H](C)N(Cc1ccc(Cl)c(Cl)c1)S(=O)(=O)CCN1CCN(c2ccccc2)CC1 | -12.0 | ? | ? | · | 14.1µM* | ·
O=C(Nc1nc(-c2ccccc2)cs1)C1CCCN(S(=O)(=O)c2ccccc2)C1 (centres undefined) | ? | 5.01µM* | -23.3% | 10.3µM* | ? | 8.2µM*
COC(=O)[C@@H]1CC[C@H](C)[C@@H](c2ccc(C)cc2)N1C(=O)c1ccc(C=NO[C@@H](C)c2cn([C@H](CO)Cc3ccccc3)nn2)cc1 | · | · | · | -6.7%[14.3 µM] | · | 4.7%[14.2 µM]
CSc1ccc(CNCCCN(C)C)cc1 | -39.1 | 5.01µM* | -14.3% | ? | -1.6% | ?
CCOc1cccc2sc(N(CCN(C)C)C(=O)CCS(=O)(=O)c3ccccc3)nc12 | 21.3 | 22.2% | ? | 2.8% | -13.3% | ?
